An excerpt weighted towards active compounds, which were near 9% of everything screened.
Luc counter: blocks Kinase-Glo luciferase, a counter-screen artifact; Q27757; Kinase-Glo luciferase, ATP luminescence, 8 min; Potency, µM (top dose mostly 38.3 µM), without a hit: at the top dose activity change, negative = inhibition, actives largely listed as inhibitors; 200,000 tested, 0.28% active; AID 1379; also: % is scaled to controls: 0 for no effect and ±100 for the full control effect; nearly all actives have a fitted effect of over 60% in size
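Luminescence was the read-out, taken after 8-minute incubation at ambient temperature. Luciferase turned over luciferin with 10 uM ATP in imidazole pH 7.2 buffer containing KCl, MgCl2, Tween 20 and BSA.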
HTT aggregate: reduces HttQ103-GFP aggregates in PC12 cells; PC12 HttQ103-GFP aggregates, Acumen cytometry, 40 h; Potency, µM (titrated, usually from 46.1 µM), without a hit: top-dose activity change, negative = inhibition, usual class: inhibitors; AID 1688; 220,000 tested, 1.1% active; also: % is scaled to controls: 0 for no effect and ±100 for the full control effect; nearly all actives have a fitted effect of over 60% in size
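PC12 cells with ecdysone-inducible HTT exon1 Q103-GFP, induced by 100 nM tebufenozide, given compounds in a concentration series. GFP aggregates (1–25 um, 6 SD above background) counted in lysates by laser-scanning cytometry, 488 nm excitation.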
Lamin A splicing: LMNA splicing modulation | 200,000 tested, 0.01% active | Potency, µM (highest dose often 46.1 µM), inactives show at the top dose ratio change, negative = inhibition, usual class: inhibitors | HeLa LMNA splicing GFP/RFP minigene ratio, 48 h | AID 1487; active = well fitted inhibition curve with a large enough effect in the signal ratio, with a control signal flat, not every such curve was filed as active; inconclusive = small, poorly fitted or top-dose-only effect, or effect the other way, or a change in a side signal; the % refers to the signal ratio; also: % is scaled to controls: 0 for no effect and ±100 for the full control effect
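S3 HeLa cells stably expressing lamin A-EGFP splicing minigene plus DsRed2, 600 cells/well, 48 h compound exposure at 37C. Laser-scanning cytometry; analysed as GFP (500-530 nm)/RFP (575-640 nm) total intensity ratio; 0.5% DMSO vehicle.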
HPGD inh: blocks human HPGD enzyme activity; purified HPGD, NADH fluorescence kinetic, PGE2 substrate; Potency, µM, inactives show top-dose activity change, negative = inhibition, usual class: inhibitors; 150,000 tested, 4.3% active; AID 894; active = well fitted inhibition curve with a large enough effect, not every such curve was filed as active; inconclusive = small, poorly fitted or top-dose-only effect, or another doubt; inactive = no such curve, though single readings can be large or run the other way; also: % is scaled to controls: 0 for no effect and ±100 for the full control effect
Target sequence (P15428 whole entry, looked up): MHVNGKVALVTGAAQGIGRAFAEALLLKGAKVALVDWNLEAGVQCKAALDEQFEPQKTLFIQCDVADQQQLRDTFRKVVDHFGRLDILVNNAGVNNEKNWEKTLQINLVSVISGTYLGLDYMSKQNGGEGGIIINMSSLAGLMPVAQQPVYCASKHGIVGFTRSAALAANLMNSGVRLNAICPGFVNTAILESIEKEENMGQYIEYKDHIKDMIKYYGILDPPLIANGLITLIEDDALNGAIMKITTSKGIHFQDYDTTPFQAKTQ
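NADH formation kinetics: reaction with 30 uM PGE2 and 1 mM NAD+ (final), 20 nM enzyme, Tris-HCl pH 8 with Tween 20, after 15 min compound preincubation at room temperature. Fluorescence change, last versus first of five reads.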
HTT cytoprotect: protects HTT-Q103 PC12 cells, measured by ATP | PC12 HTT-Q103 induced, cytoprotection, ATP luminescence, 40 h | Potency, µM (highest dose often 56.4 µM), inactives show cytoprotection (ATP increase), usual class: activators | 230,000 tested, 0.14% active | AID 1471; also: % of control where 0% means no effect; nearly all actives have a fitted effect of over 45% in size
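Stable PC12 Q103-GFP cells in serum-supplemented, phenol red-free DMEM; induction by tebufenozide at 100 nM final; compound dose series; cell viability quantified luminescently from ATP.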
ALDH1A1 inh: blocks purified human ALDH1A1 activity. Purified ALDH1A1, NADH fluorescence, propionaldehyde substrate. Potency, µM (doses to about 75.3 µM), for inactives: at the top dose activity, negative = inhibition, most hits filed as inhibitors. 220,000 tested, 7.3% active; active = well fitted inhibition curve with a large enough effect, not every such curve was filed as active; inconclusive = small, poorly fitted or top-dose-only effect, or another doubt; inactive = no such curve, though single readings can be large or run the other way;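 also: plate controls were no enzyme wells and a reference inhibitor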
* hit, by the source's call; [ ] = another dose, or the depositor's remark. Unless noted, calls follow the shape of the dose curve; as a rule, active = well fitted curve in the direction sought with a large enough effect; inconclusive = small, poorly fitted or top-dose-only effect, or another doubt; inactive = no such curve, though single readings can be large; an effect the other way counts as inactive or inconclusive. Potency is read from the fitted curve at half-maximal effect.

For Cc1[nH]c2ccccc2c1C1=NNC(=Nc2ccc(F)cc2)SC1 the results were Luc counter -1.0%, HTT aggregate inconclusive, Lamin A splicing inconclusive, HPGD inh -4.4%, HTT cytoprotect 8.6%[10 µM] and ALDH1A1 inh 20µM*.
S=c1[nH]nc(CSc2nc3ccccc3s2)n1C1CCCCC1 was read as Luc counter -5.3%, HTT aggregate inconclusive, Lamin A splicing inconclusive, HPGD inh 7.08µM*, HTT cytoprotect -45.1% and ALDH1A1 inh 3.16µM*.
COc1ccc(OC)c(-n2c(SC)nnc2-c2c[nH]c3ccccc23)c1 was read as Luc counter 17.7%, HTT aggregate 12.0%, Lamin A splicing -9.0%, HPGD inh 17.8µM*, HTT cytoprotect -17.4% and ALDH1A1 inh inconclusive.
CSc1ccccc1C(=O)NCc1ccc2c(c1)OCO2 was read as Luc counter 2.9%, HTT aggregate 6.6%, Lamin A splicing 30.5%, HPGD inh 0.501µM*, HTT cytoprotect -2.6%[1.9 µM] and ALDH1A1 inh 13.3%.
CC(C)CCNC(=O)CCCOc1cc(=O)n(C)c2ccccc12 was read as Luc counter -0.6%, HTT aggregate inconclusive, Lamin A splicing inconclusive, HPGD inh 15.8µM*, HTT cytoprotect -29.9% and ALDH1A1 inh -0.7%.
For COc1cc2nc(CN3CCOCC3)n(CC(=O)N3CCCCCC3)c(=O)c2cc1OC the results were HTT aggregate -0.3%[9.22 µM] and HTT cytoprotect 3.6%[10 µM].
COc1ccc(/C=C2/C(=O)N(CC3CCCO3)C(=S)N2C)c(OC)c1 (configuration not stated) was read as Luc counter 0.7%, HTT aggregate 18.4%, Lamin A splicing 7.6%, HPGD inh -18.0%, HTT cytoprotect -5.0% and ALDH1A1 inh 12.6µM*.
Screening N#CC1(c2ccc(NC(=O)c3ccccc3)cc2)CCCC1 returned Luc counter inconclusive, HTT aggregate 8.6%, Lamin A splicing 2.6%, HPGD inh -24.1%, HTT cytoprotect -73.0% and ALDH1A1 inh 4.47µM*.
For O=C(c1cc(=O)[nH]c2ccccc12)N1CCN(c2cccc(C(F)(F)F)c2)CC1 the results were Luc counter 3.9%, HTT aggregate -0.9%, Lamin A splicing -11.8%[46 µM], HTT cytoprotect -13.2% and ALDH1A1 inh 7.1%.
For O=C(Cc1ccc(F)cc1)N/N=C/c1ccc(-c2ccc(Cl)c(C(=O)O)c2)o1 the results were Luc counter 5.1%, HTT aggregate 11.7% and ALDH1A1 inh inconclusive.
Screening COc1ccc(-c2cc(C(F)F)n3ncc(C(=O)N4CCCc5ccccc54)c3n2)cc1 returned Luc counter -1.2%, HTT aggregate 20.0%[9.22 µM], Lamin A splicing 17.1%[46 µM], HTT cytoprotect 3.0%[10 µM] and ALDH1A1 inh 10.9%.
c1ccc(-n2ncc3c(N4CCCCC4)ncnc32)cc1 was read as Luc counter -17.5%, HTT aggregate -14.9%, Lamin A splicing -17.5%, HPGD inh 17.8µM*, HTT cytoprotect -123.7% and ALDH1A1 inh inconclusive.
COCCSc1ccccc1C(=O)Nc1ccc2c(c1)OCO2 was read as Luc counter -7.5% and ALDH1A1 inh -8.9%.
For O=C(Nc1cc(S(=O)(=O)N2CCCCC2)ccc1O)c1ccccc1NS(=O)(=O)c1ccc(F)cc1 the results were Luc counter 4.2%, HTT aggregate -7.6%, Lamin A splicing inconclusive, HPGD inh inconclusive, HTT cytoprotect 4.2%[0.074 µM] and ALDH1A1 inh inconclusive.
Cn1c(NCc2ccccc2)nc2c1c(=O)n(Cc1ccccc1)c(=O)n2C was read as Luc counter 1.5%, HTT aggregate -9.6%, Lamin A splicing -16.7%, HPGD inh -26.8%, HTT cytoprotect -18.4%[10 µM] and ALDH1A1 inh inconclusive.
C/C=C/C(=O)N1CC2(CC(c3cccc(NC(=O)CC(c4ccccc4)c4ccccc4)c3)=NO2)C[C@H]1C(N)=O (some centres not stated) was read as HTT aggregate -0.6%[9.22 µM] and HTT cytoprotect -7.6%[10 µM].

Compound activity (PubChem)
